The full list was thinned out, with hits kept by preference.
GluA2 TARP mod – GluA2-stargazin AMPA receptor complex modulation. HEK293 GluA2+stargazin, membrane potential dye (FDSS), glutamate EC50; hits were called plate by plate, in both directions. calls only at 30 µM. 40,000 tested, 3.5% active. AID 1259245;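 active = any of four per-well response measures lying three or more SD from its plate-wide compound average, in either direction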
GIRK2 activator – Activates human GIRK2-containing potassium channels; P48051; HEK293 GIRK2/NPY4 cells, thallium flux fluorescence; activation (% efficacy), % for hits at 37.5 µM; 34,000 tested, under 10 active; AID 1259324;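 active = primary screen hit, no activity in plain HEK293 cells, and in GIRK2-only cells above 5% efficacy rising with concentration; inactive = the rest, including fluorescent compounds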;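 also: efficacy is normalized control-subtracted fluorescence 15 s after thallium addition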
Target sequence (P48051 whole entry, looked up): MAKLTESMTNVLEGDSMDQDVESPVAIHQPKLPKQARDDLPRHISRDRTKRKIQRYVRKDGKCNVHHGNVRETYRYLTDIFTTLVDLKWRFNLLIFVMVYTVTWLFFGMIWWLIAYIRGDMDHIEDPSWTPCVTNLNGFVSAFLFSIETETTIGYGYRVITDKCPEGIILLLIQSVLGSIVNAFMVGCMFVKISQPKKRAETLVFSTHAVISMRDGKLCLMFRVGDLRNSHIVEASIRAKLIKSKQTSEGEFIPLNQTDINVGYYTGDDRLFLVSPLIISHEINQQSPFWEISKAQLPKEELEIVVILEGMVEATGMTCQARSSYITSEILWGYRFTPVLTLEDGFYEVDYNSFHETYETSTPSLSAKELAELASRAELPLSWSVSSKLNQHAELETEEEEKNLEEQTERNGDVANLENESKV
* hit, by the source's call; i = inactive; · = not tested or not shown; + = active, no number; [ ] = dose if it differs, or a comment.

SMILES | GluA2 TARP mod | GIRK2 activator
O=C(c1ccc(=O)n(Cc2ccc(F)cc2)n1)N1CCCC1 | i | i
CSc1ccccc1C(=O)Nc1nn(C)c2c1C(c1cccs1)CC(=O)N2 (configuration not stated) | i | i
COc1cccc(OCC(=O)NCC(C)(O)c2ccc(-c3ccccc3)cc2)c1 (configuration not stated) | + | i
O=C(NCCCN1CCOC(c2ccccc2)C1)C1CC1 (configuration not stated) | i | i
O=C(Nc1cccc(C(F)(F)F)c1)N1CCN(c2ccc(-n3cccc3)nn2)CC1 | i | ·
O=S(=O)(NCC(O)(c1ccco1)C1CC1)c1cc(F)ccc1F (configuration not stated) | i | i
Cc1cc(C(=O)N2CCC3(CC2)OCCN3S(=O)(=O)c2cccs2)c(C)o1 | + | i
Cc1cccc(-n2ncc3c(=O)n(CC(=O)N4CCCCCC4)cnc32)c1C | i | ·
COc1cccc2cc(-c3nnc(NC(=O)c4ccccc4)o3)oc12 | i | ·
O=C(CSc1nc(=O)n(CCCO)c2c1CCC2)N1CCc2ccccc21 | + | i
CSc1ccccc1NC(=O)C(=O)NCC1CCN(C2CCCC2)CC1 | + | i
CCS(=O)(=O)c1ccc(CC(=O)N(Cc2ccccn2)c2nc3c(OC)ccc(C)c3s2)cc1 | i | ·
CCOCCN1N=C(c2ccc(F)cc2)Cn2c1nc1c2c(=O)n(C)c(=O)n1C | i | ·
CCCCn1c(SCc2nc(-c3ccc(Cl)cc3)no2)nc2ccsc2c1=O | + | i
COc1ccc(S(=O)(=O)CC(=O)N(Cc2ccccc2)Cc2ccccc2)cc1 | i | i
COc1ccc(S(=O)(=O)CCC(=O)N(Cc2ccccc2)c2nc3ccccc3s2)cc1 | i | i
Cc1c(Cl)cccc1S(=O)(=O)NCC(O)(c1ccccc1)C(F)(F)F (configuration not stated) | + | i
Cc1ccc(S(=O)(=O)N(CC(O)CNCCC(=O)O)c2ccc(F)cc2)cc1 (configuration not stated) | i | i
CCOc1ccc(NC(=O)c2sccc2S(=O)(=O)N2CCN(c3ccccc3F)CC2)cc1 | · | i
Cn1cccc1C(CNC(=O)c1ccc(F)cc1)N1CCOCC1 (configuration not stated) | + | i
C=CCN1CC(c2nc3ccccc3n2Cc2ccccc2Cl)CC1=O (configuration not stated) | i | ·
O=c1ccc(-c2cccs2)nn1CCCNS(=O)(=O)c1ccc(Cl)c(Cl)c1 | i | i
CCC(=O)Nc1ccc(SCC(=O)Nc2ccc(OC)c(OC)c2)nn1 | · | i
O=C(Cc1ccc(F)cc1)NCC(c1ccc(F)cc1)N1CCOCC1 (configuration not stated) | i | ·
CCOc1ccccc1C(=O)NC1CC(=O)N(c2ccc(C)c(C)c2)C1 (configuration not stated) | + | ·
SMILES | GluA2 TARP mod | GIRK2 activator
COc1cn(CC(=O)NCc2ccccc2)c(CSc2nc(C)cc(C)n2)cc1=O | i | i
CCOc1ccc(-c2ccc(=O)n(CC(=O)Nc3ccc(C(C)=O)cc3)n2)cc1 | i | i
CCS(=O)(=O)NCC1(c2cccs2)CCOCC1 | + | i
CCOC(=O)c1ccccc1NC(=O)CN1CCCN(Cc2ccccc2Cl)S1(=O)=O | + | i
COC(=O)c1ccccc1NC(=O)CSc1nccnc1N1CCSCC1 | + | i
O=C(CCS(=O)(=O)c1ccccc1)N1CCC(c2cccs2)CC1 | i | i
O=C(Cc1csc(NC(=O)c2ccc(=O)[nH]c2)n1)NCc1ccc2c(c1)OCO2 | i | i
CCOc1ccc(S(=O)(=O)NCC2CCN(C3CCCC3)CC2)cc1C | + | i
Cc1ccccc1-c1ccc(N2CCC(C(=O)NCc3cccnc3)CC2)nn1 | i | i
CCn1nc(C(=O)Nc2nc3c(C(C)C)cccc3s2)cc1C | · | i
COc1cc([N+](=O)[O-])ccc1NC(=O)c1ccc(=O)n(Cc2ccccc2F)c1 | + | i
O=C(CCSc1ccccc1)NCC1CCN(S(=O)(=O)C2CC2)CC1 | i | i
COc1ccc(C2C(C(=O)Nc3ccccc3)=C(C)N=c3s/c(=C/c4cn(C)nc4C)c(=O)n32)cc1 (configuration not stated) | i | i
COc1ccc2nc(-c3cccc(NC(=O)C4CCCCC4)c3)cn2n1 | i | i
Cc1ccsc1C(O)CNC(=O)C(c1ccccc1)c1ccccc1 (configuration not stated) | + | i
Cc1cc(C)cc(C(=O)N2CCN(c3nc(C)cc(N4CCCCC4)n3)CC2)c1 | i | ·
CSCCC(C)(O)CNC(=O)C(=O)Nc1ccon1 (configuration not stated) | · | i
CN(C)C(CNS(=O)(=O)c1cc(Cl)ccc1Cl)c1cccn1C (configuration not stated) | + | i
CCOc1ccc(/C=C/C(=O)Nc2ccccc2C)cc1OC | i | ·
CCCc1ccc(S(=O)(=O)Nc2ccc3c(c2)N(C(=O)C(C)(C)C)CC3)cc1 | + | i
COc1cc([N+](=O)[O-])ccc1NC(=O)c1ccc(=O)n(Cc2cccc([N+](=O)[O-])c2)c1 | + | i
Cc1nc(Sc2nc(C)nc3sc4c(c23)CCC4)c2c3c(sc2n1)CCC3 | i | ·
CC(=O)N1CCc2c(sc3nc(SCc4ccc([N+](=O)[O-])cc4)n(Cc4ccco4)c(=O)c23)C1 | i | ·
COC(=O)C1=C(C)N(C)C(=O)NC1c1ccc(OCc2ccccc2)cc1 (configuration not stated) | i | ·
Cc1ccc(S(=O)(=O)CCCC(=O)Nc2nc(-c3cc([N+](=O)[O-])cs3)cs2)cc1 | + | i
SMILES | GluA2 TARP mod | GIRK2 activator
OCc1nc2ccccc2n1Cc1c(F)cccc1Cl | i | ·
CCOc1ccccc1C(=O)NNC(=O)c1ccc(=O)n(Cc2ccccc2)c1 | i | i
Cn1cccc1C(CNC(=O)C(=O)NC1CCCC1)N1CCCC1 (configuration not stated) | i | i
O=C(NCCOc1ccc2nnc(-c3ccccc3)n2n1)Nc1ccccc1 | i | i
COc1ccc(CCC(=O)NCC(O)c2ccc(C(F)(F)F)cc2)cc1 (configuration not stated) | · | i
COc1ccc(C(CNC(=O)C(=O)NC2CCCC2)N2CCOCC2)cc1 (configuration not stated) | i | i
COc1cc2cc(CNc3ccc(C)cc3)c(=O)n(CC(=O)Nc3cccc(Cl)c3)c2cc1OC | i | i
Cc1cccc(-n2ncc3c(=O)n(CC(=O)N4CCc5ccccc54)cnc32)c1C | i | ·
COc1cc(C)c(Cl)cc1S(=O)(=O)NC(C)(C)C | i | ·
CS(=O)(=O)N1CCC(C(=O)Nc2nnc(-c3cccs3)o2)CC1 | · | i
COc1ccc(Cl)cc1C(=O)Nc1nnc(-c2ccnn2C(C)C)o1 | + | i
CCOc1ccccc1C(=O)NC1CC(=O)N(c2ccccc2)C1 (configuration not stated) | i | ·
O=C(Cn1cnc(-c2ccccc2)cc1=O)N1CCC(Cc2ccccc2)CC1 | i | i
COc1ccc(NC(=O)C(=O)NCC(c2cccs2)N(C)C)c(OC)c1 (configuration not stated) | i | i
CC(=O)c1sc(=Nc2ccccc2Cl)n(CCCN2CCOCC2)c1C | + | i
CC1=NN(c2ccccc2)C(=O)C1C(=O)c1ccc(S(=O)(=O)N(C)C)cc1 (configuration not stated) | i | i
CC(O)(CNC(=O)c1ccc2nsnc2c1)c1ccc2c(c1)OCO2 (configuration not stated) | i | i
CCOc1ccc(CC(=O)Nc2ccc3c(c2)CCCN3S(=O)(=O)c2ccc(C)cc2)cc1 | + | ·
CCOC(=O)N1CCC(NC(=O)C2CCN(c3cc(Sc4cc(C)ccc4C)ncn3)CC2)CC1 | + | i
COc1ccc(Cl)cc1NC(=O)Nc1ccc(CN2CCN(C)CC2)cc1 | i | 14%*[75 µM]
Cc1ccc(-c2cn(CC(=O)Nc3ccccc3)nc2N2CCOCC2)cc1 | · | i
NC(=O)CSc1nc(-c2ccccc2)c(N)s1 | i | i
